PubChem BioAssay AID1863 (Southern Research Specialized Biocontainment Screening …, 2009)
Out of some 300,000 compounds screened, about 480 (0.16%) were called active.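 How the source made its calls: active means inhibition over 29.93%, a cutoff 3 SD above the screen mean, later confirmed by dose response; inconclusive means inhibition over 29.93% but no dose response follow-up; inactive means inhibition at most 29.93% or unconfirmed.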 These entries were drawn from the full list. Potency and affinity values are given separately.

Assay: inhibitors of PhoP regulon expression, primary screen, Salmonella Typhimurium, GFP reporter (AID 1863);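 further: 0% = low Mg2+ inducing control and 100% = high Mg2+ repressing control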
Conditions: S. Typhimurium PhoP-regulated promoter GFP reporter, 4 h; at 50 µM; hits give high values

inhibition, inactive:
O=C(c1ccccc1)c1ccccn1 3.01%
Cc1ccccc1-c1nnc(SCCOc2ccc3c(C)cc(=O)oc3c2)o1 0.64%
Cc1ccc(S(=O)(=O)CC(=O)c2ccc([N+](=O)[O-])cc2)cc1 -7.13%
CCn1cc(C(=O)NN)c(=O)c2cc(F)c(N3CCOCC3)cc21 -6.58%
CCn1cc(C(=O)NCc2ccccn2)c(=O)c2cc(F)c(N3CCN(C)CC3)cc21 17.4%
CCCCCOC(=O)NCC(O)c1ccccc1 (stereo unspecified) 10.7%
N#CC1=C(N)N(c2ccccc2)C(c2cccc([N+](=O)[O-])c2)C1(C#N)C#N (stereo unspecified) -7.85%
O=C(Cc1ccccc1)c1c[nH]c(C(=O)NCCCN2CCOCC2)c1 -3.4%
O=C(Nc1ccccc1N1CCOCC1)C1CCN(S(=O)(=O)c2ccc(F)cc2)CC1 -4.59%
O=C(Nc1ccc(CN2CCOCC2)cc1)c1cccc(-c2cc3ccccc3oc2=O)c1 -5.22%
O=C1c2ccccc2NC(c2ccc(-c3cccc([N+](=O)[O-])c3)o2)N1O (stereo unspecified) 43%
O=C1c2ccccc2NC(c2ccc(Cl)cc2Cl)N1O (stereo unspecified) 0.793%
Cc1cc([N+](=O)[O-])ccc1-c1ccc(C2Nc3ccccc3C(=O)N2O)o1 (stereo unspecified) -3.84%
O=C1c2ccccc2NC(c2ccco2)N1O (stereo unspecified) 7.8%
O=C(N/N=C/c1ccccc1[N+](=O)[O-])c1ccc2c(c1)OCCO2 -4.47%
CCOC(=O)c1sc(=S)n(-c2ccc(C)cc2)c1SC -0.48%
Nc1nc(N2CCOCC2)nc2ccccc12 19.6%
Nc1nc(N2CCCCC2)nc2ccccc12 0.383%
O=C(N/N=C\c1cccc(Cl)c1)c1ccc(Cn2cc(Br)c([N+](=O)[O-])n2)o1 -28.5%
O=C(O)/C=C/c1ccccc1Oc1ccc(Cl)cc1Cl 1.78%
Nc1cc(C(=O)O)c(Oc2ccc(Cl)cc2Cl)cc1C(=O)O 9.23%
COc1ccc(N2CCN(C(=O)COc3cccc4ccccc34)CC2)cc1 4.64%
Cc1ccc(NCC(=O)N/N=C/c2ccc(C(=O)O)cc2)cc1 7.26%
CC(=O)N1CCOc2ccc(S(=O)(=O)N3CCC(C(=O)Nc4ccc(C)cc4)CC3)cc21 0.99%
O=C(Cn1nc(CNc2ccc(Cl)cc2)[n+]2c1CCCCC2)c1ccccc1 8.62%
COc1ccc(NCc2nn(CC(=O)c3ccc(Br)cc3)c3[n+]2CCCCC3)cc1 -2.79%
O=C(Cn1nc(CNc2ccc(Br)cc2)[n+]2c1CCCCC2)c1ccc([N+](=O)[O-])cc1 5.85%
O=C(Cn1nc(CNc2ccc(Cl)cc2)[n+]2c1CCCCC2)c1ccc(Cl)cc1 7.8%
O=C1Nc2ccccc2OCc2c1cccc2[N+](=O)[O-] -2.35%
O=C(O)C1CCC1C(=O)Nc1nc(-c2ccc(Cl)s2)cs1 (stereo unspecified) -4.65%
CCC(=O)c1ccccc1OCCCCn1cncn1 4.32%
CN1CCN(C(=O)CSc2nnc(COc3ccc(Cl)cc3)o2)CC1 5.2%
CC(=O)Nc1cccc(NC(=O)CCNC(=O)c2ccccc2)c1 5.9%
Cc1nnc(SCc2ccc(CC(=O)O)cc2)o1 -9.32%
COc1ccc(C(=O)NCC(c2cccs2)N2CCc3ccccc32)cc1OC (stereo unspecified) -7.86%
COC(=O)C1=C(C)NC2=C(C(=O)CC(C)(C)C2)C1c1cnn(C)c1C (stereo unspecified) -3.34%
C/C(=N\Nc1nc2ccccc2[nH]1)c1ccc(C)o1 9.28%
C/C(=N\Nc1nc2ccccc2[nH]1)c1ccc(Cl)s1 31.6%
CN(C)S(=O)(=O)c1ccc(C(=O)NCc2ccccc2)cc1 5.29%
CC(C)CNC(=O)COC(=O)c1cccc(S(=O)(=O)NCC(F)(F)F)c1 0.22%
Cn1c(=O)c(C(=O)NNC(=O)c2ccccc2Cl)c(O)c2ccccc21 3.12%
